The nature of assay [1]: qHTS of pediatric cancer cell lines to identify multiple opportunities for drug repurposing: Primary screen for A673 cells (AID 1347092). Note: nearly all actives have a fitted effect of over 45% in size. The method in brief: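 Titration-based qHTS on A673 cells: MIPE compounds spanned 11 points (0.78 nM to 46 µM final), NPC compounds 8 points (0.59 nM to 46 µM final). Viability after 48 h was measured by ATP luminescence.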
(qHTS replaces the single test concentration by a dilution series.)

Assay [2] in a line: qHTS of pediatric cancer cell lines to identify multiple opportunities for drug repurposing: Primary screen for SK-N-MC cells (AID 1347093). The method in brief: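 Metabolically active cells were quantified by ATP-dependent luminescence (CellTiter-Glo, 15 min at room temperature) following 48 h treatment. Cells had been plated at 500-1,000 per well and settled for 5 h beforehand.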

Assay [3] in a line: qHTS of pediatric cancer cell lines to identify multiple opportunities for drug repurposing: Primary screen for NB-EBc1 cells (AID 1347095). The method, boiled down: (§1)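 CRCs from 8- or 11-point titrations (lowest final 0.59 nM NPC, 0.78 nM MIPE). Cell viability: CellTiter-Glo after 48 h incubation, 15 min room-temperature development, luminescence imaging.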
A short description of assay [4]: qHTS of pediatric cancer cell lines to identify multiple opportunities for drug repurposing: Primary screen for U-2 OS cells (AID 1347096). Note: nearly all actives have a fitted effect of over 50% in size. The method in brief: (§2)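 Cells (500-1,000/well) rested 5 h, then received compounds for 48 h; metabolically active cells were measured by CellTiter-Glo luminescence. Final concentrations spanned up to 46 µM (MIPE, 11-point) or 0.59 nM-46 µM (NPC, 8-point) in primary screens, 11-point in follow-ups.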

The nature of assay [5]: qHTS of pediatric cancer cell lines to identify multiple opportunities for drug repurposing: Primary screen for Saos-2 cells (AID 1347097). Note: nearly all actives have a fitted effect of over 40% in size. The method, boiled down: as §1
Assay [6] can be described thus: qHTS of pediatric cancer cell lines to identify multiple opportunities for drug repurposing: Primary screen for SK-N-SH cells (AID 1347098). Note: nearly all actives have a fitted effect of over 65% in size. The method, boiled down:
as §2

Assay [7] is described as follows: qHTS of pediatric cancer cell lines to identify multiple opportunities for drug repurposing: Primary screen for NB1643 cells (AID 1347099). Note: nearly all actives have a fitted effect of over 50% in size. The method, boiled down:
as §1

Assay [8] in a line: qHTS of pediatric cancer cell lines to identify multiple opportunities for drug repurposing: Primary screen for LAN-5 cells (AID 1347100). The method in brief:
as §2

A short description of assay [9]: qHTS of pediatric cancer cell lines to identify multiple opportunities for drug repurposing: Primary screen for Rh18 cells (AID 1347102). Note: nearly all actives have a fitted effect of over 65% in size. The method, boiled down:
as §2

Assay [10] is described as follows: qHTS of pediatric cancer cell lines to identify multiple opportunities for drug repurposing: Primary screen for RD cells (AID 1347104). Note: nearly all actives have a fitted effect of over 55% in size. The method, boiled down: as §1
The nature of assay [11]: qHTS of pediatric cancer cell lines to identify multiple opportunities for drug repurposing: Primary screen for MG 63 (6-TG R) cells (AID 1347105). Note: nearly all actives have a fitted effect of over 50% in size. The method in brief: as §1
The nature of assay [12]: qHTS of pediatric cancer cell lines to identify multiple opportunities for drug repurposing: Primary screen for control Hh wild type fibroblast cells (AID 1347106). Note: nearly all actives have a fitted effect of over 55% in size. The method, boiled down: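 Cells (500-1,000/well) in growth media were settled 5 h at 37 degrees C, then given compounds for 48 h. Viability was read as CellTiter-Glo luminescence. Primary runs used MIPE at 11 points (0.78 nM-46 µM) and NPC at 8 points (0.59 nM-46 µM); follow-ups used 11 points.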

A short description of assay [13]: qHTS of pediatric cancer cell lines to identify multiple opportunities for drug repurposing: Primary screen for Rh30 cells (AID 1347107). Note: nearly all actives have a fitted effect of over 75% in size. The method in brief:
as §2

The nature of assay [14]: qHTS of pediatric cancer cell lines to identify multiple opportunities for drug repurposing: Primary screen for Rh41 cells (AID 1347108). Note: nearly all actives have a fitted effect of over 70% in size. The method in brief:
as §1

The nature of assay [15]: qHTS of pediatric cancer cell lines to identify multiple opportunities for drug repurposing: Confirmatory screen for NB1643 cells (AID 1347109). Note: nearly all actives have a fitted effect of over 45% in size. The method in brief:
as §2

The nature of assay [16]: qHTS of pediatric cancer cell lines to identify multiple opportunities for drug repurposing: Confirmatory screen for A673 cells (AID 1347110).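 Note: cells exposed to compound for 48 h before the viability read; nearly all actives have a fitted effect of over 65% in size.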 The method in brief: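 Forty-eight-hour viability assay. Follow-up compounds ran at 11-point dilutions; positive control bortezomib at 2.3 uM final, neutral control DMSO.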
Assay [17] is described as follows: qHTS of pediatric cancer cell lines to identify multiple opportunities for drug repurposing: Confirmatory screen for SK-N-MC cells (AID 1347111).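 Note: cells exposed to compound for 48 h before the readout; nearly all actives have a fitted effect of over 70% in size.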 The method, boiled down: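 Seed 500-1,000 cells/well; rest 5 h at 37 degrees C. Pin-transfer compounds, 11-point titration. Incubate 48 h. Add CellTiter-Glo, 15 min RT, read luminescence.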
Assay [18] in a line: qHTS of pediatric cancer cell lines to identify multiple opportunities for drug repurposing: Primary screen for OHS-50 cells (AID 1347103). Note: nearly all actives have a fitted effect of over 40% in size. The method in brief: as §2
The nature of assay [19]: qHTS of pediatric cancer cell lines to identify multiple opportunities for drug repurposing: Primary screen for BT-37 cells (AID 1347094). The method, boiled down: as §1
Assay [20] in a line: qHTS of pediatric cancer cell lines to identify multiple opportunities for drug repurposing: Primary screen for BT-12 cells (AID 1347101). Note: nearly all actives have a fitted effect of over 25% in size. The method, boiled down: as §2

Records with an inconclusive call do not appear. Active and inactive are the calls of the source. Calls come from the whole dose curve; as a rule, active = well fitted curve in the direction sought with a large enough effect; inconclusive = small, poorly fitted or top-dose-only effect, or another doubt; inactive = no such curve, though single readings can be large; an effect the other way counts as inactive or inconclusive. Non-standard residues stand in square brackets, D forms with d. Residues, ends and D or L forms follow the SMILES beside them. *: point of attachment. Nva = CCC[C@H](N)C(=O)O; Cbz = O=C(OCc1ccccc1)*
Potency is the fitted concentration of half-maximal effect.

In the case of `CCC[C@@H](C=O)NC(=O)[C@H](CC(C)C)NC(=O)[C@H](CC(C)C)NC(=O)OCc1ccccc1` (Cbz-Leu-Leu-[Nva]-aldehyde), the Potency in [1] was 590 nM (active); in assay [2], 105 nM (active); in [3], 372 nM (active); in assay [4], 2350 nM (active); in assay [5], 1180 nM (active); in assay [6], 1360 nM (active). Further, the Potency in assay [7] was 469 nM (active); in assay [8], 935 nM (active); in assay [9], 2350 nM (active); in [10], 935 nM (active); in assay [11], 935 nM (active); in assay [12], 5260 nM (active). Further, the Potency in assay [13] was 4690 nM (active); in assay [14], 2350 nM (active); in [15], 1650 nM (active); in assay [16], 1170 nM (active); in assay [17], 414 nM (active).

For the molecule `O=[N+]([O-])c1cn2c(n1)OC[C@@H](OCc1ccc(OC(F)(F)F)cc1)C2`, the Potency result in [1], in assay [2], in assay [3], in assay [4], in assay [5] and in assay [7] was “inactive” each time. The Potency result in assay [8], in assay [10], in [11], in [12] and in assay [13] was “inactive” throughout.

Turning to `Cc1cc(Nc2ncc3c(n2)N(C)C(=O)N(c2cc(NC(=O)c4cccc(C(F)(F)F)c4)ccc2C)C3)n(C)n1`, the Potency in assay [1] is 372 nM (active); in assay [2] it was 209 nM (active); in assay [3] it was 743 nM (active); in assay [4] it was 935 nM (active); in assay [5], 372 nM (active); in assay [6] it was 607 nM (active). Moreover, the Potency in assay [7] is 209 nM (active); in assay [8], 935 nM (active); in [18], 217 nM (active); in [10], 418 nM (active); in assay [11], 590 nM (active); in assay [12], 743 nM (active). Besides, the Potency is 743 nM (active) in assay [14], 414 nM (active) in assay [16] and 369 nM (active) in [17].

Regarding `CC(C=CC=C(C)C=CC1=C(C)CCCC1(C)C)=CC=CC=C(C)C=CC=C(C)C=CC1=C(C)CCCC1(C)C`, the Potency was 5900 nM (active) in [1], 7430 nM (active) in assay [2] and 29600 nM (active) in assay [10]. The Potency result in assay [19], in assay [4], in [20], in [9] and in assay [12] was “inactive” in each case.

As to `C#CCC(Cc1cnc2nc(N)nc(N)c2n1)c1ccc(C(=O)N[C@@H](CCC(=O)O)C(=O)O)cc1` (some centres not stated), the Potency in assay [1] was 29.6 nM (active); in assay [2], 23.5 nM (active); in assay [19], 54.4 nM (active); in [3], 372 nM (active); in assay [20], 48.5 nM (active); in assay [10] it was 74.3 nM (active). For the same molecule, the Potency in assay [16] was 65.7 nM (active); in [17], 52.2 nM (active). Further, the Potency result in assay [5], in [9], in assay [12], in [13] and in assay [15] was “inactive” in each case.

Regarding `OCCN1C[C@H](O)[C@@H](O)[C@H](O)[C@@H]1CO`, the Potency in [1] is 9350 nM (active). Besides, the Potency result in [2], in assay [3], in assay [4], in assay [5], in assay [6] and in [7] was “inactive” each time. The Potency entry in assay [9], in assay [18], in assay [10], in [11], in assay [12] and in assay [13] was “inactive” throughout. In addition, in assay [14], the Potency result was “inactive”.

`COc1cc2c(cc1OC)[C@@H]1C(=O)c3ccc4c(c3O[C@@H]1CO2)C=CC(C)(C)O4`: the Potency was 74.3 nM (active) in assay [1]; 148 nM (active) in [2]; 10500 nM (active) in assay [3]; 13200 nM (active) in assay [5]; 3320 nM (active) in assay [7]; 18700 nM (active) in assay [8]. The Potency was 172 nM (active) in assay [18], 264 nM (active) in assay [10], 16500 nM (active) in assay [16] and 2330 nM (active) in assay [17]. The Potency result in [4] and in assay [9] was “inactive” each time.

Consider `OC[C@@H](O)[C@@H](O)[C@H](O)[C@@H](O)CO`, for which the Potency entry in [1], in [2], in [3], in [4], in assay [5] and in [6] was “inactive” throughout. For the same molecule, the Potency result in assay [7], in [8], in assay [20], in assay [9], in [18] and in assay [10] was “inactive” in each case. In addition, the Potency entry in assay [11], in assay [12], in assay [13] and in [14] was “inactive” throughout.

In the case of `CN(C)CC(=O)N1CCC(c2ccc(NC(=O)c3ncc(C#N)[nH]3)c(C3=CCCCC3)c2)CC1`, the Potency was 18700 nM (active) in assay [1]; 1660 nM (active) in assay [2]; 23500 nM (active) in [3]; 18700 nM (active) in assay [5]; 1210 nM (active) in assay [6]; 18700 nM (active) in [7]. In addition, the Potency was 16600 nM (active) in assay [8], 30600 nM (active) in assay [20], 23500 nM (active) in assay [9] and 18700 nM (active) in assay [10]. In addition, the Potency entry in [12] is “inactive”.

As for `COC(=O)C=CC(=O)OC`, the Potency is 7430 nM (active) in assay [1]; 3.7 nM (active) in [2]; 15200 nM (active) in assay [6]; 7430 nM (active) in assay [7]; 235 nM (active) in assay [11]; 23500 nM (active) in assay [14]. Besides, the Potency in assay [17] is 3290 nM (active). Besides, the Potency result in assay [19], in assay [4], in [5], in [8], in assay [20] and in [9] was “inactive” throughout. Besides, the Potency entry in assay [13] and in assay [16] was “inactive” in each case.

As for `O=c1[nH]c(=O)n([C@H]2C[C@@H](O)[C@@H](CO)O2)cc1F`, the Potency in [1] is 1870 nM (active); in assay [2], 16600 nM (active); in assay [19] it was 685 nM (active); in assay [4], 18700 nM (active); in assay [5], 5900 nM (active); in [7], 14800 nM (active). Also, the Potency in [8] was 1320 nM (active); in [20], 6110 nM (active); in [10] it was 16600 nM (active); in assay [11], 18700 nM (active); in assay [13], 2350 nM (active); in assay [14] it was 1480 nM (active). In addition, the Potency result in assay [6] was “inactive”.

Regarding `COc1cc2ncnc(Nc3cccc(Br)c3)c2cc1OC`, the Potency in assay [1] was 5.9 nM (active); in [2] it was 11.8 nM (active); in [19], 24300 nM (active); in [5], 29600 nM (active); in [7], 7430 nM (active); in assay [18], 15300 nM (active). In addition, the Potency was 935 nM (active) in assay [10], 18500 nM (active) in [15], 14700 nM (active) in assay [16] and 11700 nM (active) in assay [17]. Also, the Potency entry in [12] and in [13] was “inactive” throughout.

The record behind these values is PubChem BioAssay (NCATS).
